The source of these data is PubChem BioAssay (Tox21).

Values joined by “and” are separate entries in the source; they are usually repeats but may differ in a detail not shown here. Equal values may be shown once. Records with an inconclusive call do not appear. A call without a number means that no potency is given here. Active and inactive are the calls of the source. The call rests on the fitted dose curve; in most records, active means well fitted cell-killing curve with a large enough effect in the repeat runs; inconclusive means weak or mixed curves; inactive means no such curve, though single readings can be large or run the other way.
Potency means the concentration at half of the fitted maximal effect.

This test can be described thus: qHTS assay to identify small molecule antagonists of the peroxisome proliferator-activated receptor delta (PPARd) signaling pathway - cell viability counter screen (AID 743213). Further: nearly all actives have a fitted effect of over 50% in size. The note with it: PPARd-bla HEK293H viability, CellTiter-Glo luminescence, 17 h; series mostly up to 62 µM. From the text:
U.S. Tox21 Program National Center for Advancing Translational Sciences [NCATS] NIH Chemical Genomics Center [NCGC] U.S. Environmental Protection Agency [EPA] National Institutes of Environmental Health Sciences [NIEHS] National Toxicology Program [NTP] U.S. Food and Drug Administration [FDA] Tox21 Assay Overview: The peroxisome proliferator-activated receptors (PPARs) are lipid-activated transcription factors of the nuclear receptor superfamily with three distinct subtypes namely PPAR alpha, PPAR delta (PPARd) and PPAR gamma. All these subtypes heterodimerizes with Retinoid X receptor (RXR) and have different physiological functions. […] To identify the compounds that inhibit PPAR-delta signaling, GeneBLAzer PPAR delta UAS-bla HEK293H cell line (Invitrogen, Carlsbad, CA, USA) containing a beta-lactamase reporter gene under the control of an Upstream Activator Sequence (UAS) was used to screen the Tox21 compound library. The cytotoxicity of the Tox21 compound library against the PPARd-bla cell line was tested in parallel by measuring the cell viability using CellTiter-Glo assay (Promega, Madison, WI) in the same wells.
Tox21 Assay Protocol Summary: PPARd-bla cells were dispensed at 3000 cells/5uL/well in 1536-well black wall/clear bottom plates using a Multidrop Combi (Thermo Fisher Scientific, Waltham, MA) dispenser. After the assay plates were incubated at 37 C and 5% CO2 for 5 h, 23 nL of compounds dissolved in DMSO, positive controls or DMSO only was transferred to the assay plate by a Pintool station (Kalypsys, San Diego, CA), followed by addition of 1ul L165041 (300 nM, final concentration in the wells). The assay plates were incubated at 37 C for 17 h, and then 1 uL of LiveBLAzerTM B/G FRET substrate was added using a Bioraptr Flying Reagent Dispenser (FRD) workstation (Beckman Coulter, Indianapolis, IN, USA). The assay plates were incubated at room temperature for 2 h and fluorescence intensity was measured by an Envision plate reader (PerkinElmer, Shelton, CT). For cell viability readout that measures cytotoxicity, 3 ul/well of CellTiter-Glo reagent was added into the assay plates using a Bioraptr FRD. After 30 min incubation at room temperature, the luminescence intensity in the plates was measured using a ViewLux plate reader (PerkinElmer).
A general note: Quantitative high-throughput screening tests each substance at several concentrations.
Take `CC1CCCCN1CCCOC(=O)c1ccc(OC2CCCCC2)cc1` (stereo not given): the Potency entry is “inactive”.

Take `Cc1cccc(Br)c1`: the Potency result was “inactive”.

Take `CC(C(O)c1ccccc1)N(C)CCOC(c1ccccc1)c1ccccc1` (stereo not given): the Potency is 33.5 µM (active).

`O=C1Nc2ccc(Cl)cc2[C@@](C#CC2CC2)(C(F)(F)F)O1`: the Potency entry is “inactive”.

With `COC(=O)C1=C(C)NC(C)=C(C(=O)OCCCN2CCC(c3ccccc3)(c3ccccc3)CC2)C1c1cccc([N+](=O)[O-])c1` (stereo not given), the Potency is 11.9 µM (active).

For `CCO[Si](CCCSSSSCCC[Si](OCC)(OCC)OCC)(OCC)OCC`, the Potency result was “inactive”.

For the compound `Cc1occc1SSc1ccoc1C`, the Potency result is “inactive”.

As for `Cc1c(-c2ccc(O)cc2)n(Cc2ccc(OCCN3CCCCCC3)cc2)c2ccc(O)cc12`, the Potency was 26.6 µM (active).

With `CCOC(=O)N1CCC(=C2c3ccc(Cl)cc3CCc3cccnc32)CC1`, the Potency is 43.6 µM (active).

Regarding `O=C1c2c(O)ccc([N+](=O)[O-])c2C(=O)c2c([N+](=O)[O-])ccc(O)c21`, the Potency is 13.7 µM (active).

For `CC(C)N=C(N)/N=C(\N)Nc1ccc(Cl)cc1`, the Potency was 11.9 µM (active).

Consider `CCCCCCCCCCCCN(CCO)CCO`, for which the Potency was 48.8 µM (active).

Regarding `CC(CN(C)C)CN1c2ccccc2CCc2ccccc21` (stereo not given), the Potency is 29.8 µM (active).

In the case of `N#CSCSc1nc2ccccc2s1`, the Potency is 4.9 µM (active).

On to `COc1cc(C(=O)NS(=O)(=O)c2ccccc2C)ccc1Cc1cn(C)c2ccc(NC(=O)OC3CCCC3)cc12`, for which the Potency result was “inactive”.

`Cc1ccc2ccc3cccc4ccc1c2c34`: the Potency result is “inactive”.

On to `C=C[C@](C)(O)CC[C@@H]1[C@@]2(C)CCCC(C)(C)[C@@H]2CC[C@@]1(C)O`, for which the Potency is 34.7 µM (active).

Consider `Cc1cc2c(C(C)C)c(O)c(O)c(C=O)c2c(O)c1-c1c(C)cc2c(C(C)C)c(O)c(O)c(C=O)c2c1O`, for which the Potency is 11.9 µM (active).

Regarding `O=C(O)Cc1ccc(OCCNC[C@H](O)c2ccccc2)cc1`, the Potency result is “inactive”.

Take `Nc1ccc2cc3ccc(N)cc3nc2c1`: the Potency entry is “inactive”.

As to `O=C1NCN(c2ccccc2)C12CCN(CCCC(c1ccc(F)cc1)c1ccc(F)cc1)CC2`, the Potency was 21.1 µM (active).

In the case of `O=C(c1ccccc1)c1cc(Cl)ccc1O`, the Potency entry was “inactive”.

Turning to `c1ccc(Nc2cccc3ccccc23)cc1`, the Potency entry was “inactive”.

In the case of `C=C(c1ccc(C(=O)O)cc1)c1cc2c(cc1C)C(C)(C)CCC2(C)C`, the Potency is 21.9 µM (active) and 29.8 µM (active).

With `CC(O)C#CC(C)O` (stereo not given), the Potency result is “inactive”.

As to `CC(C)(C)c1cc(/C=C2\SC(=N)NC2=O)cc(C(C)(C)C)c1O`, the Potency is 54.9 µM (active).

As for `O=C1NCCN1CCN1CCC(c2cn(-c3ccc(F)cc3)c3ccc(Cl)cc23)CC1`, the Potency is 23.7 µM (active).

Take `Nc1ncnc2c1ncn2[C@@H]1O[C@H](COP(=O)(O)O)[C@@H](O)[C@H]1O`: the Potency is 11.9 µM (active).

Turning to `CCCCCCCCCC(=O)N(C)C`, the Potency result is “inactive”.

`CSc1ccc2c(c1)N(CCC1CCCCN1C)c1ccccc1S2` (stereo not given): the Potency was 21.8 µM (active) and 13.3 µM (active).

With `Cc1ccc(N)cc1O`, the Potency entry was “inactive”.

With `Clc1ccccc1CN1CCc2sccc2C1`, the Potency entry is “inactive”.

As to `Nc1cc(Cl)c([N+](=O)[O-])cc1O`, the Potency result is “inactive”.

With `O=C1NC2CCCCN2C12CCN(CCCN1c3ccccc3CCc3ccc(Cl)cc31)CC2` (stereo not given), the Potency was 26.6 µM (active).

With `Oc1ccc(-c2ccc(O)cc2)cc1`, the Potency result is “inactive”.

With `NCCCCCCNCCCCCCN`, the Potency result is “inactive”.

Turning to `COc1ccc2sc(C(=O)Nc3nnn[nH]3)c(OC(C)C)c2c1`, the Potency entry is “inactive”.

In the case of `CCN1CCN(c2cc(-c3ccc(F)cc3)c3c(n2)CCCCCC3)CC1`, the Potency result is “inactive”.

For the compound `C/C=C/C=N/NC(=O)c1ccncc1`, the Potency entry was “inactive”.

Take `C1CC(COCC2CO2)CCC1COCC1CO1` (stereo not given): the Potency result is “inactive”.
